Measured values reported in PubChem BioAssay AID2108 (National Center for Advancing Translational Sciences (NCATS), 2009).
Records with an inconclusive call do not appear. Activity calls are given as the source filed them. The call rests on the fitted dose curve; in most records, active means well fitted curve in the direction sought with a large enough effect; inconclusive means small, poorly fitted or top-dose-only effect, or effect the other way, or another doubt; inactive means no such curve, though single readings can be large or run the other way.

Biological target: Alpha-galactosidase A (Homo sapiens) (UniProt P06280)
Assay: Confirmation of Inhibitors of Human alpha-Galactosidase Using Spleen Homogenate
Details: alpha-galactosidase enzyme activity; series mostly up to 56.2 µM
Outline: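 AC50 values come from Hill-equation fits of normalised 4-methylumbelliferone fluorescence (365/440 nm, read after NaOH/glycine stop). Enzyme source: spleen homogenate; substrate 1 mM final; pH 5.0 citrate buffer; 40 min at 37C; compound titration 0.5 nM–58 uM.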

Sequence of Alpha-galactosidase A (Homo sapiens) (P06280 32-429 limits assumed): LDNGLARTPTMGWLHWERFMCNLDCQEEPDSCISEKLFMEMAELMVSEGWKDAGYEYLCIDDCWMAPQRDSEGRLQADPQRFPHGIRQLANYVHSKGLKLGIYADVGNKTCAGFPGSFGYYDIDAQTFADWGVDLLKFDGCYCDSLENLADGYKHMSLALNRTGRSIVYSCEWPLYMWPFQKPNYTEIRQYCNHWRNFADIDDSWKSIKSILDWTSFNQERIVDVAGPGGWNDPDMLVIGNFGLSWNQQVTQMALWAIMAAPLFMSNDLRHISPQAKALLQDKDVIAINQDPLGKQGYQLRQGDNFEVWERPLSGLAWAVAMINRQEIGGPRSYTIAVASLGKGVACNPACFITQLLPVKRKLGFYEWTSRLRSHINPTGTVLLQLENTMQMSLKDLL

outcome, inactive:
Cc1ccccc1NC(=O)CC1c2ccccc2CC(C)(C)N1C (stereo not drawn)
O=C(c1ccc2ccccc2c1)N1CCN(S(=O)(=O)c2ccccc2)CC1
Cc1ccc2oc(C(=O)Nc3ccc(S(=O)(=O)N4CCCCC4C)cc3)cc(=O)c2c1 (stereo not drawn)
CC1CCc2nc(-c3cc4ccc(O)cc4oc3=O)sc2C1 (stereo not drawn)
Cn1c(=O)c2c(nc(NCc3ccc4c(c3)OCO4)n2Cc2ccc(F)cc2)n(C)c1=O
Cc1cccn2c(=O)c3cc(C#N)c(=NC(=O)c4cccs4)n(CCCOC(C)C)c3nc12
COc1ccc(NS(=O)(=O)c2ccc(O)c(NC(=O)c3cc4c(C)nn(-c5ccc(F)cc5)c4s3)c2)cc1
COc1ccc(NC(=O)CC2Nc3cc(C)c(C)cc3NC2=O)c([N+](=O)[O-])c1 (stereo not drawn)
CN1CC=C2C(C#N)=C(N)C(C#N)(C#N)[C@H](c3cccc(Cl)c3)C2C1 (stereo partly drawn)
Cc1nc(SCC(=O)N2CCN(c3ccccc3)CC2)c2oc3ccccc3c2n1
O=C(CC(c1ccccc1)c1cc(Br)ccc1O)NCCN1CCOCC1 (stereo not drawn)
Cc1ccc(S(=O)(=O)N2CCOCC2)cc1C
CCc1sc(-c2cc3ccc(O)cc3oc2=O)nc1-c1cc(C)ccc1C
CC1CCc2nc(-c3cc4c(ccc5ccccc54)oc3=O)sc2C1 (stereo not drawn)
OCCN1CC(O)C(O)C(O)C1CO (stereo not drawn)
CCOc1ccccc1CNc1ccc(O)cc1
O=C1c2ccccc2NC(c2cccnc2)N1c1ccccc1F (stereo not drawn)
CC(C)Cn1c(SCC(=O)N2CCN(S(=O)(=O)c3ccccc3)CC2)nc2ccccc21
